# The full list was thinned out, with hits kept by preference.
# Vaccinia inh: Vaccinia orthopox stage-specific inhibition; Vaccinia-infected cells, mCherry/Venus stage reporter fluorescence; stronger effect = lower value; activity change (mCherry), % (no concentration beside the values); 89,000 compounds, 0.01% hits; AID 1053133; in the data active means activity change below about -37%, passing the limit was not always enough; tested in A549 cells
# Active calls of the source: *.
SMILES,Vaccinia inh
CCCN1C[C@H](C)[C@H](OC)CN(C)C(=O)c2cc(NC(=O)NC3CCCCC3)ccc2OC[C@H]1C,-14
C[C@H](O)C#Cc1ccc2c(c1)O[C@H](CN(C)Cc1ccccc1)[C@@H](C)CN([C@@H](C)CO)S2(=O)=O,-26
CN(C)C(=O)c1ccc(-c2cccc(-c3nc(C(=O)NC4CCC4)cc4c3[C@@H](CCO)N([S@](=O)C(C)(C)C)C4)c2)cc1,-11
Cc1ccc(S(=O)(=O)Nc2ccc3c(c2)C(=O)N([C@@H](C)CO)C[C@H](C)[C@H](CN(C)C(=O)Nc2cccc4ccccc24)OCCCC[C@H](C)O3)cc1,5
C[C@@H]1CN([C@@H](C)CO)C(=O)Cc2cc(NS(=O)(=O)c3ccc(F)cc3)ccc2O[C@H]1CN(C)S(=O)(=O)c1cccs1,0
Cc1noc(C)c1S(=O)(=O)N(C)C[C@@H]1OCCCC[C@H](C)Oc2ccc(NC(=O)Nc3ccc(C(F)(F)F)cc3)cc2C(=O)N([C@H](C)CO)C[C@@H]1C,-10
CN(C)C(=O)c1ccc(-c2cccc(-c3nc(C(=O)NC4CCCC4)cc4c3[C@H](CCO)N([S@@](=O)C(C)(C)C)C4)c2)cc1,-36*
COc1ccc(S(=O)(=O)N(C)C[C@H]2Oc3ccc(NC(=O)Cn4cnnn4)cc3C(=O)N([C@@H](C)CO)C[C@@H]2C)cc1,14
Cc1ccccc1S(=O)(=O)N1C[C@@H](O)COC[C@@H]2O[C@@H](CC(=O)N3CCN(C)CC3)CC[C@H]21,-11
O=C(Nc1ccc(C(F)(F)F)cc1)Nc1ccc2c(c1)[C@H]1C[C@H](CC(=O)N3CCc4ccccc4C3)O[C@@H](CO)[C@H]1O2,-15
CCCNC(=O)Nc1ccc2c(c1)OC[C@H](C)N(CC1CCCC1)C[C@@H](C)[C@@H](OC)CN(C)C2=O,-1
CCC(=O)Nc1ccc2c(c1)C(=O)N(C)[C@H]1CC[C@H](CC(=O)Nc3cccc(OC)c3)O[C@@H]1CO2,8
C[C@@H]1CN([C@@H](C)CO)C(=O)c2cc(NC(=O)c3ccncc3)ccc2O[C@H]1CN(C)Cc1ccncc1,7
O=C(C[C@H]1CC[C@@H](NC(=O)c2ccc3c(c2)OCO3)[C@H](CO)O1)NCc1ccc(F)cc1,-9
COc1ccc2c3c([nH]c2c1)[C@H](CO)N(C(=O)Nc1ccc(F)cc1)CC31CCN(S(=O)(=O)c2ccc(C)cc2)CC1,-33
CCC(=O)N1CC(=O)N2[C@H](CO)[C@H](c3ccc(-c4ccncc4)cc3)[C@@H]2C1,6
N#C[C@H]1[C@H](c2ccccc2-c2cccc(F)c2)[C@@H](CO)N1C(=O)NC1CCCC1,-21
O=C(CN1CCOCC1)N1CC2(C1)[C@@H](c1ccccc1)[C@@H](CO)N2Cc1ccc(F)cc1,3
CN(C)CC(=O)Nc1ccc2c(c1)[C@H]1C[C@@H](CC(=O)NC3CCCCC3)O[C@H](CO)[C@H]1O2,1
CCCNC(=O)N(C)C[C@H]1Oc2ncc(C3=CCCC3)cc2C(=O)N([C@H](C)CO)C[C@H]1C,-1
C[C@@H]1CN([C@H](C)CO)C(=O)c2cc(C#Cc3ccccn3)cnc2O[C@H]1CN(C)Cc1ccncc1,25
O=C(Nc1ccc2c(c1)[C@@H]1C[C@@H](CC(=O)N3CCc4ccccc4C3)O[C@@H](CO)[C@@H]1O2)Nc1ccccc1F,-93*
CNC[C@@H]1Oc2c(NS(=O)(=O)c3ccc(OC)cc3)cccc2C(=O)N([C@H](C)CO)C[C@@H]1C,-8
C[C@@H](O)C#Cc1ccc2c(c1)O[C@@H](CN(C)Cc1ccc(-c3ccccc3)cc1)[C@@H](C)CN([C@@H](C)CO)S2(=O)=O,-92*
CC(C)NC(=O)N(C)C[C@@H]1OCCCC[C@@H](C)Oc2ccc(NC(=O)Cc3ccccc3)cc2C(=O)N([C@@H](C)CO)C[C@H]1C,9
SMILES,Vaccinia inh
C/C=C/c1ccc2c(c1)O[C@@H](CN(C)C(=O)CN1CCOCC1)[C@H](C)CN([C@H](C)CO)S2(=O)=O,31
CN(C)C(=O)c1ccc(-c2cccc(-c3nc(C(=O)NCc4ccccc4)cc4c3[C@H](CCO)N([S@@](=O)C(C)(C)C)C4)c2)cc1,-24
Cc1cc(C(=O)Nc2cccc3c2O[C@@H](CN(C)Cc2ccncc2)[C@H](C)CN([C@@H](C)CO)C3=O)n(C)n1,18
CN(C)C(=O)c1ccc(-c2ccc3c(c2)[C@H]2[C@H](CCN2S(=O)(=O)c2cn(C)cn2)[C@@H](CO)N3)cc1,4
CN1C(=O)c2cc(NC(=O)c3ccccc3Cl)ccc2OC[C@H]2O[C@H](CC(=O)NCC(F)(F)F)CC[C@@H]21,15
COc1ccccc1-c1ccc2c(c1)[C@@H]1[C@@H](CCN1C(=O)C1CC1)[C@@H](CO)N2,-31
C[C@H](NC(=O)C[C@H]1C[C@@H]2c3cc(NC(=O)C4CCC4)ccc3O[C@@H]2[C@H](CO)O1)c1ccccc1,12
COc1ccccc1-c1ccc2c(c1)[C@@H]1[C@@H](CCN1C(=O)C1CCCCC1)[C@@H](CO)N2,-86*
COc1cccc(S(=O)(=O)N[C@@H]2CC[C@@H](CCn3cc(-c4ccc(F)cc4)nn3)O[C@H]2CO)c1,-19
C[C@H]1CN([C@@H](C)CO)S(=O)(=O)c2ccc(-c3cccnc3)cc2O[C@@H]1CN(C)C(=O)C1CCCCC1,1
C[C@H]1CN([C@@H](C)CO)C(=O)c2cc(NC(=O)CCN3CCOCC3)ccc2O[C@@H]1CN(C)Cc1ccc(C(=O)O)cc1,-4
OC[C@@H]1Nc2ccc(-c3cccc(F)c3)cc2[C@@H]2[C@H]1CCN2Cc1ccc(F)cc1,-18
CC(C)CC#Cc1ccc2c(c1)O[C@H](CN(C)C(=O)c1ccncc1)[C@@H](C)CN([C@H](C)CO)S2(=O)=O,-16
Cc1cccc(-c2ccc([C@@H]3[C@H](CO)N4C(=O)CN(C(=O)c5cccnc5)C[C@@H]34)cc2)c1,-7
COc1ccccc1C#Cc1ccc2c(c1)[C@@H]1[C@@H](CCN1S(=O)(=O)c1ccc(F)cc1)[C@@H](CO)N2,-2
O=C(C[C@H]1C[C@@H]2c3cc(NC(=O)NC4CCCC4)ccc3O[C@@H]2[C@@H](CO)O1)NCc1ccccn1,36
CO[C@H]1CN(C)C(=O)c2cc(NC(=O)C3CC3)ccc2OC[C@H](C)N(CC2CC2)C[C@@H]1C,5
COCC(=O)N(C)C[C@H]1Oc2ncc(-c3ccc(C#N)cc3)cc2C(=O)N([C@H](C)CO)C[C@H]1C,6
O=C(N[C@@H]1CC[C@H](CCNC(=O)C2CCCCC2)O[C@H]1CO)c1ccncc1,15
COc1ccc2c3c([nH]c2c1)[C@@H](CO)N(C(=O)NC(C)C)CC31CCN(C(=O)NC(C)C)CC1,19
O=C(C1CCC1)N1CC2(C1)[C@H](c1ccccc1)[C@@H](CO)N2C(=O)CC1CC1,7
C[C@H](CO)N1C[C@H](C)[C@@H](CN(C)S(=O)(=O)c2cccs2)OCCCC[C@H](C)Oc2ccc(NC(=O)Nc3ccc4c(c3)OCO4)cc2C1=O,6
CN1C(=O)c2cc(NC(=O)c3ccccc3)ccc2OC[C@@H]2O[C@@H](CC(=O)O)CC[C@H]21,-1
OC[C@@H]1Nc2ccc(-c3ccccc3)cc2[C@H]2[C@@H]1CCN2Cc1ccc(F)cc1,-27
CN1CCN(C(=O)C[C@@H]2C[C@@H]3c4cc(NC(=O)C5CCOCC5)ccc4O[C@@H]3[C@H](CO)O2)CC1,6
COCCNC(=O)C[C@H]1CC[C@@H]2[C@@H](COc3ccc(NC(=O)Nc4ccccc4)cc3C(=O)N2C)O1,4
